# ± gives the standard deviation of the averaged measurements.
# Legend:
# Settings in all cases: concentration: 10 µM; 24 h
# HCC1569 [1] = assay: cell number relative to DMSO (% of DMSO); higher = more cells (less growth inhibition / toxicity)
# Outline: (§1)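 In 384-well plates holding 800 HCC1569 or TDF cells per well in RPMI with 10% FBS, compounds were tested at 10 µM for 24 h at 37 °C in triplicate. Fixation used 3.7% formaldehyde. Staining used a rabbit anti-H1.0 antibody with an AlexaFluor 647 secondary, plus DAPI. Each value, H1.0 nuclear intensity or cell number, is a median of replicates shown as percent of the plate control, and HCC1569 values were smoothed for positional effects.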
# TDF [2] = assay: as above
# Outline: as §1
# TDF [3] = assay: H1.0 immunofluorescence intensity relative to DMSO (% of DMSO); higher = stronger H1.0 induction, active = 120 or more
# Outline: as §1
# HCC1569 [4] = assay: H1.0 immunofluorescence intensity relative to DMSO (% of DMSO); higher = stronger H1.0 induction, active = 140 or more
# Outline: as §1
# 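Wherever H1.0 immunofluorescence intensity relative to DMSO is given: TDF is a line of transformed human dermal fibroblasts of mesenchymal origin.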
# 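Wherever cell number relative to DMSO is given: TDF denotes transformed human dermal fibroblasts of mesenchymal origin.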
Structure (SMILES),cell number (HCC1569 [1]),cell number (TDF [2]),H1.0 immunofluorescence intensity (TDF [3]),H1.0 immunofluorescence intensity (HCC1569 [4])
c1ccc2c(CC3=NCCN3)cccc2c1 [Naphazoline],99.4,102,98 (inactive),113 (inactive)
CCNC(=O)CC[C@H](N)C(=O)O [L-Theanine],103,103,102 (inactive),95.6 (inactive)
O=C(Nc1ccc(Oc2ccnc3[nH]ccc23)c(F)c1)c1cccn(-c2ccc(F)cc2)c1=O,102,103,95.1 (inactive),111 (inactive)
CC12CCc3occc3C1CCC13CC(CCC12)C(O)(CO)C3 (configuration not stated) [Cafestol],103,101,103 (inactive),88.2 (inactive)
CC(Nc1nc(N2CCCC2)nc2ccccc12)c1ccccc1 (configuration not stated) [N-(1-phenylethyl)-N-[2-(1-pyrrolidinyl)-4-quinazolinyl]amine],83.8,75.1,123 (active),120 (inactive)
CCCCCCCCCCCC1=C(O)C(=O)C=C(O)C1=O [Embelin],98.8,97.1,97.6 (inactive),87.3 (inactive)
CCC=CCC=CCC=CCC=CCC=CCC=CCCC(=O)O [Docosahexaenoic acid],99.8 ± 4.3,97.5 ± 3.1,104 (inactive),105 (inactive)
CCOC(=O)OC(C)OC1=C(C(=O)Nc2ccccn2)N(C)S(=O)(=O)c2ccccc21 (configuration not stated) [Ampiroxicam],105,94.9,99.6 (inactive),116 (inactive)
CCCCCC(O)C=CC1C(O)CC(O)C1CCCCCCC(=O)O (configuration not stated) [Prostaglandin F1a],106,101,91.9 (inactive),97.7 (inactive)
Cl.O=C(CCCN1CCC(O)(c2cccc(C(F)(F)F)c2)CC1)c1ccc(F)cc1 [Trifluperidol hydrochloride],101,111,98.4 (inactive),105 (inactive)
CC#CCOC(=O)c1c(C)nc2sc3c(c2c1N)CCC(O)C3 (configuration not stated),87.1,85.8,99.5 (inactive),134 (inactive)
Cc1cc(I)ccc1Nc1c(C(=O)NOCC2CC2)cc(F)c(F)c1F,97.2,95.6,91.1 (inactive),116 (inactive)
CCCN1CCCC[C@H]1C(=O)Nc1c(C)cccc1C.Cl.O,99.7,103,99 (inactive),113 (inactive)
CC(C)NCC(O)COc1ccc(CC(N)=O)cc1 (racemic),109,101,93.8 (inactive),88.2 (inactive)
CCCCCCCCC=CCCCCCCCC(=O)OCC(CO)OC(C)=O (configuration not stated) [1-Oleoyl-2-acetyl-glycerol],98.9,106,89.4 (inactive),106 (inactive)
CSc1nc(-c2ccnc(NC(C)c3ccccc3)c2)c(-c2ccc(F)cc2)[nH]1 (configuration not stated) [p38 MAP Kinase Inhibitor III],94.8,107,95.2 (inactive),113 (inactive)
CCCCCCCCC=CCCCCCCCC(=O)O [9(E)-Octadecenoic acid],100,108,94.9 (inactive),101 (inactive)
CCCCCCC(O)CC=CCCCCCCCC(=O)O (configuration not stated) [Ricinoleic acid],98.1,104,97.7 (inactive),101 (inactive)
CCCN(CCC)CCc1cccc2c1CC(=O)N2.Cl [Ropinirole hydrochloride],101,95.8,96.1 (inactive),101 (inactive)
"O=C1CC(=O)c2c(Cl)c(Cl)c(Cl)c(Cl)c21 [4,5,6,7-tetrachloro-1H-indene-1,3(2H)-dione]",101,103,117 (inactive),99.1 (inactive)
CCCCCC=CCC=CCC=CCCCCCCC(=O)O [Dihomo-γ-linolenic acid],99.6,98.6,96.3 (inactive),97.7 (inactive)
CC(=O)C1CCC2C3CC=C4CC(O)CCC4(C)C3CCC12C (configuration not stated) [Pregnenolone],102,102,95.7 (inactive),112 (inactive)
CC1C(=O)OC2CC34C5CC(C(C)(C)C)C36C(OC(=O)C6O)OC4(C(=O)O5)C21O (configuration not stated) [Ginkgolide A],99.6 ± 1.2,99 ± 3,92.3 (inactive),95.8 (inactive)
CC(C)(Sc1cc(C(C)(C)C)c(O)c(C(C)(C)C)c1)Sc1cc(C(C)(C)C)c(O)c(C(C)(C)C)c1 [Probucol],102,106,91.9 (inactive),91.8 (inactive)

Structure (SMILES),cell number (HCC1569 [1]),cell number (TDF [2]),H1.0 immunofluorescence intensity (TDF [3]),H1.0 immunofluorescence intensity (HCC1569 [4])
Br.CN1C2CCC1CC(OC(=O)C(O)c1ccccc1)C2 (configuration not stated),102,97.5,97.2 (inactive),94.6 (inactive)
O=c1[nH]c(=O)n(C2CC(O)C(CO)O2)cc1Br (configuration not stated) [5-Bromo-2'-deoxyuridine],99,106,95.7 (inactive),105 (inactive)
CCN(CC)CCCC(C)Nc1ccnc2cc(Cl)ccc12.O=P(O)(O)O.O=P(O)(O)O (configuration not stated) [Chloroquine diphosphate],98.3,106,94.7 (inactive),94.1 (inactive)
C[C@@H](Oc1cc(-c2cnn(C3CCNCC3)c2)cnc1N)c1c(Cl)ccc(F)c1Cl,59.6,36.3,161 (active),136 (inactive)
"CC(C)CCC[C@@H](C)[C@H]1CC[C@H]2[C@@H]3CC(=O)[C@H]4C[C@@H](O)CC[C@]4(C)[C@H]3CC[C@]12C [(3beta,5alpha)-3-hydroxycholestan-6-one]",105,92.5,98.5 (inactive),98.6 (inactive)
CC(C(=O)O)c1cccc(Oc2ccccc2)c1 (configuration not stated) [Fenoprofen],102,101,94.2 (inactive),120 (inactive)
CC(=O)Nc1ccc(NC(=S)NC(=O)c2ccc(C(C)(C)C)cc2)cc1 [p53 Activator (Tenovin-1)],96.5,91.1,104 (inactive),153 (active)
COC(C(=O)C(O)C(C)O)C1Cc2cc3cc(OC4CC(OC5CC(O)C(O)C(C)O5)C(O)C(C)O4)c(C)c(O)c3c(O)c2C(=O)C1OC1CC(OC2CC(OC3CC(C)(O)C(O)C(C)O3)C(O)C(C)O2)C(O)C(C)O1 (configuration not stated) [Mithramycin A],68.7,29.9,109 (inactive),112 (inactive)
O=C(O)C=Cc1cnc[nH]1 [4-Imidazoleacrylic acid],101,107,97.2 (inactive),108 (inactive)
CCCCCC=CCC=CC=CC=CCC(=O)CCCC(=O)O [5-Ketoeicosatetraenoic acid],99.9,95.5,98.1 (inactive),96.5 (inactive)
COc1ccc(C(=O)NCc2cccnc2)cc1C(=O)NCc1cccnc1 [Picotamide],102.3 ± 0.66,103 ± 5.2,93.6 (inactive),103 (inactive)
CCOC(=O)C1=C(C)NC(C)=C(C(=O)OCC)C1c1ccccc1C=CC(=O)OC(C)(C)C [Lacidipine],93.2,93.4,98.1 (inactive),125 (inactive)
COc1cccc2c1C(=O)c1c(O)c3c(c(O)c1C2=O)CC(O)(C(C)=O)CC3OC1CC(N)C(O)C(C)O1 (configuration not stated) [Daunorubicin],53.3 ± 2.3,8.2 ± 1.4,134 (active),1730 (active)
C[N+]1(C)CCC(OC(=O)C(c2ccccc2)c2ccccc2)CC1.[I-] [4-DAMP methiodide],100,105,98.6 (inactive),101 (inactive)
Cc1ccccc1C(OCCN(C)C)c1ccccc1.Cl (configuration not stated) [Orphenadrine hydrochloride],100,111,96.6 (inactive),97 (inactive)
NS(=O)(=O)c1cc(C(=O)O)c(NCc2ccco2)cc1Cl [Furosemide],101 ± 1.2,110 ± 1.9,91 (inactive),100 (inactive)
Cc1[nH]ccc2c1[nH]c1cc(=O)ccc12.Cl.O.O,94,94.7,97.1 (inactive),94.2 (inactive)
C=C1C(=O)C23C(O)C1CCC2C12COC3(O)C(O)C1C(C)(C)CCC2O (configuration not stated) [Rubescensin A],90.8,99,96.2 (inactive),100 (inactive)
CCCCC1C(=O)N(c2ccccc2)N(c2ccccc2)C1=O [Phenylbutazone],101 ± 1.3,106 ± 10,93.7 (inactive),97.5 (inactive)
O=C(Nc1cc(C(=O)Nc2ccc(S(=O)(=O)[O-])cc2S(=O)(=O)[O-])cc(C(=O)Nc2ccc(S(=O)(=O)[O-])cc2S(=O)(=O)[O-])c1)Nc1cc(C(=O)Nc2ccc(S(=O)(=O)[O-])cc2S(=O)(=O)[O-])cc(C(=O)Nc2ccc(S(=O)(=O)[O-])cc2S(=O)(=O)[O-])c1.[Na+].[Na+].[Na+].[Na+].[Na+] [NF449 octasodium salt],97.4,92.8,89.6 (inactive),108 (inactive)
CCN(CC)CCNC(=O)c1ccc(NC(C)=O)cc1.Cl [N-Acetylprocainamide hydrochloride],104,110,105 (inactive),116 (inactive)
CC(C)OC(=O)C(C)(C)Oc1ccc(C(=O)c2ccc(Cl)cc2)cc1 [Fenofibrate],99.6 ± 2.2,106.6 ± 0.69,95 (inactive),109 (inactive)
O=C1NCN(c2ccccc2)C12CCN(CCCC(c1ccc(F)cc1)c1ccc(F)cc1)CC2 [Fluspirilene],82.7 ± 16,87.1 ± 7.5,106 (inactive),126 (inactive)
CN(CCOc1ccc(CC(Nc2ccccc2C(=O)c2ccccc2)C(=O)O)cc1)c1ccccn1 (configuration not stated),102,104,92.6 (inactive),88.2 (inactive)
